Reference: PubChem BioAssay (NCI)
Several values for one entry are separate records, joined by “and”; a condition that tells them apart may be missing. Equal values may be shown once. Compounds without any hit were thinned out: in the full panel of roughly 79,000, 15% have a hit. Values without a mark were called inactive. Activity calls are given as the source filed them. Cut-off read from the data, not from the text of the source: active = growth inhibition above about 70%; inactive = the rest.

Test: NCI Yeast Anticancer Drug Screen. Data for the mec2-1 strain (AID 157)
Conditions: S. cerevisiae mec2-1 strain, at 50.0 µM (retest, dose inferred, filed as 5.0), hits give high values
Summary of the method: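 Compounds were applied to mec2-1 yeast cells. Their growth was then compared with that of vehicle-treated cultures to give growth inhibition.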

Compound	growth inhibition
O=c1[nH]cnc2[nH]cc(CN3CCCCC3)c12	2%
NCCBr	1%
CSc1ncc(COP(=S)(OCc2cnc(SC)nc2N)OCc2cnc(SC)nc2N)c(N)n1	-6%
O=[N+]([O-])c1ccc(O)c(Cl)c1	54%
CCN(CC)CC(=O)c1ccc2c(ccc3ccccc32)c1	100% (active)
Cc1ccc([C@H]2N[C@@H]2c2ccccn2)cc1	1%
CCC1(C2=CCCCC2)C(=O)NC(=S)NC1=O	76% (active)
Cn1cnc(C(=N)[Se])c1N	91% (active)
CCOC(=O)NC(=S)[S][Sb]([S]C(=S)NC(=O)OCC)[S]c1nc2ccc(N=Nc3ccc(NS(=O)(=O)c4ccc(NC(=O)C(N5CC5)(N5CC5)N5CC5)cc4)cc3)cc2s1	99% (active)
COc1ccccc1/C=C(/C)[N+](=O)[O-]	99% (active) and 100% (active)
O=c1oc2ccccc2c(O)c1C(c1ccc(OCc2ccccc2)cc1)c1c(O)c2ccccc2oc1=O	51%
COc1cc(N(CCCl)CCCl)ccc1C=Nc1cccc(Cl)c1	51%
O=[N+]([O-])c1cc2c([N+](=O)[O-])cccc2o1	99% (active)
ClCCN(CCCl)c1ccc(C2N(Cc3ccc(N(CCCl)CCCl)cc3Cl)CCCN2Cc2ccc(N(CCCl)CCCl)cc2Cl)cc1	99% (active)
CCN(Cc1ccccc1)CC(O)c1ccc(Cl)c(Cl)c1 (centres undefined)	99% (active)
FC1(F)C(Cl)=[C]([Hg][C]2=C(Cl)C(F)(F)C(F)(F)C(F)(F)C2(F)F)C(F)(F)C(F)(F)C1(F)F	99% (active)
CCn1c(O)c(C(=O)NC(C)c2ccc([N+](=O)[O-])cc2)c(=O)n(CC)c1=S (centres undefined)	96% (active)
CC(=O)[O][Hg][c]1ccccc1N	64%
CCC[CH2][Sn]1([CH2]CCC)[O]Cc2nc(C)ccc2[O]1	96% (active)
CCCCCCCCCCCCC(=O)[O][Hg][c]1ccccc1	100% (active)

Compound	growth inhibition
CN(C)CC1CC2C3CC=C4CC(O)CCC4(C)C3CCC2(C)C1=O (centres undefined)	85% (active)
CC(=O)O.CC(=O)[O-].CC(=O)[O-].[Co+3].[NH-]CC[NH-].[NH-]CC[NH-]	98% (active)
Nc1nc(CCl)cs1	-2%
CC1=CCC2(C)C3CCC4(C)C(O)CCC4C3CCC2(C)C1 (centres undefined)	95% (active)
CC1CCC2(NC1)OC1CC3C4CC=C5CC(O)CCC5(C)C4CCC3(C)C1C2C (centres undefined)	99% (active) and 98% (active)
CCN1CCC(O)(c2ccc(Cl)c(Cl)c2)C(C(=O)c2ccc(Cl)c(Cl)c2)C1 (centres undefined)	100% (active)
O=C(c1ccccc1)c1c(CC(O)c2ccccn2)n(C(=O)c2ccccc2)c2ccccc12 (centres undefined)	75% (active)
CC(O[Si](c1ccccc1)(c1ccccc1)C(C)(C)C)[C@H](NC(=O)OC(C)(C)C)C(=O)O (some centres undefined)	97% (active)
CC(C)=CC1CC(C)C2(CCC3(C)CC4C(C(=O)CC4(C)O)/C(C=O)=C\CC32)O1 (centres undefined)	100% (active)
CC(=O)O[C@H]1C[C@@H]2OC3C=C(C)CCC3(C)[C@@]1(C)[C@@]21CO1 (some centres undefined)	100% (active)
O=C1NC(=O)C([N+](=O)[O-])C(=O)N1	-4%
N#C[S-].[Nd+3].c1ccc(-c2ccccn2)nc1.c1ccc(-c2ccccn2)nc1.c1ccc(-c2ccccn2)nc1	99% (active)
CC(=O)Nc1ccccc1[As](O[As](c1ccccc1)c1ccccc1NC(C)=O)c1ccccc1 (centres undefined)	100% (active)
Oc1cccc[c]1[Hg][Cl]	100% (active)
Nc1nc(N)c(-c2ccc(Cl)c(Cl)c2)c(CCc2ccc(CNC(=O)Nc3ccc(S(=O)(=O)F)cc3)cc2)n1	19%
C1CC[N-]CC1.CC(=N\O)/C(C)=N/O.CC(=N\O)/C(C)=N/O.OC1[CH-]CCCC1.[Co+2]	16%
CC(=O)OC1C2(CC3N4C(=O)C5(CO)SSC4(CC31O)C(=O)N5C)OC(C)C(C)(C)C2=O (centres undefined)	100% (active)
C[C@H]1C/C=C/[C@H]2[C@@H]3O[C@]3(C)[C@@H](C)[C@H]3[C@H](Cc4ccccc4)NC(=O)[C@]32OC(=O)O/C=C/[C@@](C)(O)C1=O	53%
C1CC[N-]CC1.[Cl][Au]([Cl])[Cl]	63%
